HP1b binding inh – inhibitors of HP1-beta chromodomain binding to methylated histone tails; AlphaScreen HP1-beta / biotin-H3K9me3 peptide binding; Potency, µM (titrated, usually from 114 µM), for inactives: at the top dose activity change, negative = inhibition, usual class: inhibitors; 390,000 tested, 0.56% active; AID 540317; also: nearly all actives have a fitted effect of over 70% in size
Target sequence (P83916 whole entry, looked up): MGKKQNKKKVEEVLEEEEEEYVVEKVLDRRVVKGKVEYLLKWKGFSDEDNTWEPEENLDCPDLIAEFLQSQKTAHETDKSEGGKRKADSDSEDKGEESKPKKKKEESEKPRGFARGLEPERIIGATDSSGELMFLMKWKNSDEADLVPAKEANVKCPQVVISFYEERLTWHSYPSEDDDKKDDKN
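HP1-beta protein (50 nM final) preincubated 30 min at room temperature with biotinylated H3(1-18)K9me3 peptide (50 nM) in PBS pH 7.4, 0.01% Tween-20, then compound added for 30 min. AlphaScreen streptavidin donor/nickel chelate acceptor beads (10 ug/mL final), 30 min dark, luminescence read.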
BAZ2B inh – inhibitors of human BAZ2B bromodomain; Q9UIF8; AlphaScreen BAZ2B-H3K14Ac peptide displacement; Potency, µM (series often up to 114 µM), for the others: at the top dose activity change, negative = inhibition, hits mostly inhibitors; 360,000 tested, 4.4% active; AID 504333; also: % is scaled to controls: 0 for no effect and ±100 for the full control effect; nearly all actives have a fitted effect of over 60% in size
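Compounds, titrated to a top concentration of 110 uM, were incubated 30 min at room temperature with preformed BAZ2B/acetyl-K14 H3 peptide complex (50 nM each). Proximity signal was measured by AlphaScreen after 20 min with beads.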
PLK1 PBD block – blocks phosphopeptide binding to human PLK1 polo-box domain; Plk1 PBD binding of FITC phosphopeptide, fluorescence polarization; Potency, µM, for inactives: max response, negative = inhibition, most hits filed as inhibitors; 360,000 tested, 2.8% active; also: series mostly up to about 57 µM; % is scaled to controls: 0 for no effect and ±100 for the full control effect; nearly all actives have a fitted effect of over 65% in size
G9a inh – inhibitors of human histone lysine methyltransferase G9a; Q96KQ7; G9a H3K9 monomethylation, AlphaScreen, 2 h; Potency, µM (top dose mostly 102 µM), for inactives: at the top dose activity, negative = inhibition, usual class: inhibitors; 350,000 tested, 8.8% active; also: % is scaled to controls: 0 for no effect and ±100 for the full control effect; nearly all actives have a fitted effect of over 75% in size
Target sequence (Q96KQ7 913-1193 limits assumed): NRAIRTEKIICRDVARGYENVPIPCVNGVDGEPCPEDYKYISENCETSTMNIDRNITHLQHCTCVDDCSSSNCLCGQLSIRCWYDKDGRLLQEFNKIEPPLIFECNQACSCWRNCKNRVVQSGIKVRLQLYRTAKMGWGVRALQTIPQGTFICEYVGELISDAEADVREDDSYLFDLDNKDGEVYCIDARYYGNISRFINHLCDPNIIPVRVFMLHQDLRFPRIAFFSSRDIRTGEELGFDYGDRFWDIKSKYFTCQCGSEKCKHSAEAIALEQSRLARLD
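Compounds were preincubated with 20 nM G9a for 15 min, after which biotinylated H3K9 peptide (500 nM) and SAM (20 uM) started a 2 h room-temperature reaction. Monomethylated product was quantified by antibody-based AlphaScreen chemiluminescence.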
JMJD2A Tudor – JMJD2A Tudor domain (human) inhibition; 390,000 tested, 4.4% active; AlphaScreen JMJD2A-Tudor / H3K4me3 peptide binding; Potency, µM (doses to about 114 µM), for the others: top-dose activity change, negative = inhibition, most hits filed as inhibitors; also: % is scaled to controls: 0 for no effect and ±100 for the full control effect; nearly all actives have a fitted effect of over 50% in size
Sfp PPTase inh – Sfp phosphopantetheinyl transferase inhibition. Q9F4F7. Potency, µM, without a hit: largest response in the series, negative = inhibition, hits mostly inhibitors. AID 1490. Biochemical Sfp PPTase activity, qHTS. 310,000 tested, 3.5% active;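 also: the enzyme is Sfp with the accession as filed and its product quenches rhodamine fluorescence; 0% = enzyme reaction without inhibitor and -100% = no enzyme wells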
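Fluorescence-quenching assay with 15 nM Sfp, 5 uM rhodamine-CoA and 12.5 uM BHQ-2-labelled ybbR peptide in pH 7.6 Hepes/MgCl2 buffer. Enzyme was pre-incubated with compound for 15 min at room temperature. Rate was taken from the 30-min fluorescence change (525/598 nm).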
The depositor's hits bear a star; ? = inconclusive; / = not tested or not shown; [ ] = dose if it differs, or a comment. Compounds with a hit are over-represented: about 12% of the library has one in this group of screens. Calls follow the shape of the dose curve; as a rule, active = well fitted curve in the direction sought with a large enough effect; inconclusive = small, poorly fitted or top-dose-only effect, or another doubt; inactive = no such curve, though single readings can be large; an effect the other way counts as inactive or inconclusive. Potency is read from the fitted curve at half-maximal effect.

SMILES	HP1b binding inh	BAZ2B inh	PLK1 PBD block	G9a inh	JMJD2A Tudor	Sfp PPTase inh
Cc1ccccc1-n1sc2cc(F)ccc2c1=O	16µM*	4.5µM*	1.2µM*	-113%	4.5µM*	0.56µM*
Cc1ccc(NC(=O)CN2CCN(C(=O)c3ccco3)CC2)cc1	40%	2%	-5%	1%	-6%	24%
c1ccc(Nc2nc(N3CCCCC3)nc(N3CCCCC3)n2)cc1	12%	6%	21µM*	16%	-17%[11.4 µM]	3%
C=CCOC(=O)N[C@H](c1ccco1)C(C(C)=O)C(C)=O	/	/	/	/	/	-20%
CCc1ccc(CN(Cc2ccco2)C(=O)c2cc(-c3ccc(Cl)cc3)on2)cc1	77%	4%	/	29%[59 µM]	2%	/
O=C(CSc1nc(C2CC2)n(-c2ccccc2)n1)NCc1ccco1	-2%	-7%	-3%	-10%[12.7 µM]	-24%	/
CSCCC(NC(=O)c1cc(C)oc1C)C(=O)O (configuration not stated)	36%	3%	0%	32µM*	6%	-24%
COc1ccc(CNCCC(c2ccc(C)cc2)c2ccco2)cc1 (configuration not stated)	?	79µM*	/	5µM*	25µM*	/
O=C(C1=NN[C@@H]2C(=O)N(c3ccccc3C(F)(F)F)C(=O)[C@H]12)c1cnccn1	65%	-23%	1%	?	-2%	4%
CC1(C)CO[C@H](CC(=O)O)CN1	/	/	/	/	/	5%
COc1ccc(Cc2nc3ccc(C(=O)N(C)Cc4nccs4)cc3o2)cc1OC	-3%	-8%	30µM*	/	?	1%
COc1ccc(-c2nc(CSc3nc4ncccc4[nH]3)c(C)o2)cc1OC	22%	-16%	/	?	-27%	/
COc1ccccc1N1C(=O)CC(Sc2n[nH]c(-c3cccc(C)c3)n2)C1=O (configuration not stated)	?	-30%	13µM*	1µM*	2.8µM*	5.6µM*
O=C(NCc1ccco1)/C(=C/c1ccco1)NC(=O)c1ccc(Br)o1	14%	-8%	-18%	?	-22%	?
CC(=O)Nc1ccc(C(=O)NNC(=O)c2cc([N+](=O)[O-])cc([N+](=O)[O-])c2)cc1	14%	-23%	-2%	-32%	-8%	8%
O=C(c1cccc(F)c1)N1CCCN(C(=O)c2cccc(F)c2)CC1	36%	-12%	-1%	10%[59 µM]	4%	6%
Cc1nc(CNC(=O)CC2C(=O)NCCN2Cc2ccc(F)cc2)cs1 (configuration not stated)	53%	-20%	-2%	50µM*	0%	4%
COc1ccccc1N1CCN(c2nc3ccccc3nc2C(C#N)C(=O)OC(C)C)CC1 (configuration not stated)	-19%	?	2%	14µM*	?	-3%
CCN(CCO)Cc1cc(=O)oc2cc3c(cc12)CCC3	37%	-25%	2%	40µM*	-4%	9%
CCN(CC)CCCN1C(=O)C(O)=C(C(=O)c2cc3ccccc3o2)C1c1ccccn1 (configuration not stated)	-3%	-26%	27µM*	?	1%[11.4 µM]	8%
Cc1ccc(C)c(OCCCC(=O)Nc2ccc(N3CCOCC3)cc2)c1	/	?	/	40µM*	/	-3%
CC(=Nc1ccc(O)cc1)c1sc2ccccc2c1O	0%	-35%	32%	10µM*	-10%	-16%
Clc1cccc(CSc2nc3ccncc3[nH]2)c1	39%	2%	-18%	?	-7%	?
COc1cccc(C=NNC(=O)c2ccncc2)c1O	15%	/	-8%	/	56µM*	/
S=C1NC2(CCS1)Oc1ccccc1C1CC(c3ccccc3)=NN12 (configuration not stated)	/	?	/	50µM*	/	?
SMILES	HP1b binding inh	BAZ2B inh	PLK1 PBD block	G9a inh	JMJD2A Tudor	Sfp PPTase inh
CSc1nc2sc3c(c2c(=O)n1-c1ccc(C)c(Cl)c1)CCN(C(C)=O)C3	31%	79µM*	/	-24%[59 µM]	-32%	/
COc1cccc(C(=O)NC(=S)NCc2ccco2)c1	13%	-35%	-17%	?	-13%[57.1 µM]	-16%
O=C(CC(=O)Nc1ccccc1F)Nc1ccc2nc3n(c(=O)c2c1)CCCCC3	23%	-11%	/	-7%[59 µM]	-6%	/
O=C(CC1Oc2ccc(Cl)cc2NC1=O)NC1CCCCCC1 (configuration not stated)	48%	10%	-8%	79µM*	-8%	-8%
NC(=O)c1c(NC(=O)C2CCCO2)sc2c1CCC2 (configuration not stated)	13%	3%	-4%	7%	-24%	0%
CCOC(=O)C1=C(C)NC(=O)NC1c1ccc([N+](=O)[O-])o1 (configuration not stated)	57%	0%	-1%	1%[59 µM]	3%	7%
CCCn1c(=O)[nH]c2ccccc21	13%	16%	-2%	-17%	-9%	-1%
COc1ccccc1C(=O)NC(=O)COC(=O)CNC(=O)c1ccc(Cl)cc1Cl	41%	6%	-1%	50µM*	3%	/
CCn1c(C)c(C)c2cc(C(=O)NCCc3ccco3)ccc21	-11%	?	-12%	50µM*	?	-6%
CN(C)c1ccc(NC(=O)Nc2csc3ccccc23)cc1	-8%	35µM*	0%	8.9µM*	?	19%
O=C(CSc1nc2ccccc2s1)NC(=O)NCc1ccco1	-1%	?	-22%	45µM*	?	-29%
CC(C)=CCc1c(O)cc(O)c2c1O[C@H](c1ccccc1)CC2=O	/	/	/	/	/	-5%
COc1cc(/C=C2\SC(=O)N(CC(=O)Nc3cccc(C)c3)C2=O)cc([N+](=O)[O-])c1O	28µM*	40µM*	9.5µM*	14µM*	18µM*	1%
CCOCCCn1c(=S)[nH]c2cc(C(=O)NCC(OC)OC)ccc2c1=O	48%	?	-14%	25µM*	-18%	-16%
COc1ccccc1C(=O)Nc1nnc(S(=O)(=O)N(C)Cc2ccccc2)s1	40%	-3%	-4%	?	4%	13%
CCn1c(CNC(=O)COc2ccc(C(C)C)cc2)nnc1SCC(=O)Nc1cc(F)ccc1C	18%	-33%	0%	?	28µM*	13%
O=C(N/N=C/c1ccccc1O)NC12CC3CC(CC(C3)C1)C2	5%[57 µM]	-4%	-2%	57%	-15%	10%
CCN(CC)C(=O)CC(c1cc(OC)c(OC)c(OC)c1)c1c(OC)cc(OC)c2c(-c3ccccc3)cc(=O)oc12 (configuration not stated)	0%	50µM*	?	?	56µM*	-7%
Cc1cc(C)c2nc(NNC(=O)c3ccc(S(=O)(=O)N4CCCCC4)cc3)sc2c1	9%	?	-17%	25µM*	?	?
CCOc1ccc(S(=O)(=O)N2CCN(Cc3nc4ccc(C)cc4o3)CC2)cc1	11%	-10%	/	18%[59 µM]	-9%	/

Screens from PubChem.
